Laboratory results taken from article PMC4336329 (PLoS ONE, 2015).
In all, about 310,000 compounds went through this assay and about 14,000 (4.5%) showed an effect of 50% or more. The effect is printed as a negative number. The full list was thinned out, with strong results kept by preference.

What follows are molecules tested against human ether-à-go-go-related gene (hERG) potassium channel (human, UniProt Q12809) (assay: primary screen, population patch clamp on CHO cells stably expressing hERG; higher = less effect of the substance).
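Note: peak tail current of the secondary pulse compared with the same well before compound.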

human ether-à-go-go-related gene (hERG) potassium channel, sequence (Q12809 whole entry, looked up): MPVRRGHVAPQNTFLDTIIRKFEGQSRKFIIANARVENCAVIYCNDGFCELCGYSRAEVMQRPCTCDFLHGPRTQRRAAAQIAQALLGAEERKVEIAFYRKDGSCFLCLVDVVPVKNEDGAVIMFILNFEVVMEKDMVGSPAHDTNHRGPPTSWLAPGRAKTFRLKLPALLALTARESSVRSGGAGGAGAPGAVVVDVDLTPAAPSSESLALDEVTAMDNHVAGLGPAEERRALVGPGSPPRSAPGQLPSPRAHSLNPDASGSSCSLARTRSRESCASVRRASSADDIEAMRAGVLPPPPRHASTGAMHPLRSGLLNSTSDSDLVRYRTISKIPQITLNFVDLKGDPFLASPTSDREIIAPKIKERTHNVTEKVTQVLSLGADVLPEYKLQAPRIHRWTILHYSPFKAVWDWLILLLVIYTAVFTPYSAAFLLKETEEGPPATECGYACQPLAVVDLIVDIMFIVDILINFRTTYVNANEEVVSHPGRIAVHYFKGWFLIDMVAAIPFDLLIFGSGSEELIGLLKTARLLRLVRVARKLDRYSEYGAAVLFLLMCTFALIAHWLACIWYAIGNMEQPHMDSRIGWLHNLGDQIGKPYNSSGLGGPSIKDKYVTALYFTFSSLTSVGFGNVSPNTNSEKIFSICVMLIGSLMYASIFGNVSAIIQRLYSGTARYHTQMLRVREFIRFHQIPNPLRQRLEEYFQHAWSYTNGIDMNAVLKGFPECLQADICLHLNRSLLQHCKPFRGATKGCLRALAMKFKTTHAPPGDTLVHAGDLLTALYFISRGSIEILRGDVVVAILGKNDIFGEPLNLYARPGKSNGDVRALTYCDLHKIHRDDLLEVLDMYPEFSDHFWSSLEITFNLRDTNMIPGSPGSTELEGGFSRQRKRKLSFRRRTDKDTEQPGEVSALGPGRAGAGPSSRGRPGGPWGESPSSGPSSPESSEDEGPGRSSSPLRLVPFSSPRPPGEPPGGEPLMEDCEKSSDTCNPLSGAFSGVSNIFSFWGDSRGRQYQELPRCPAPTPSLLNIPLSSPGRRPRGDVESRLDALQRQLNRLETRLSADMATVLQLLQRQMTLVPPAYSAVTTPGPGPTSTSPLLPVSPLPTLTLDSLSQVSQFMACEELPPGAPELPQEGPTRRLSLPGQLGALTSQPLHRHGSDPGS

Row | SMILES | hERG current change (%, negative = inhibition) at 10uM
1 | CCn1c(CNC(=O)Cc2ccc(OC)cc2)nnc1SCC(=O)Nc1nccs1 | -5.75%
2 | O=C(NCc1ccccc1)c1ccc(CN2CCC(Cc3ccccc3)CC2)cc1 | -70.3%
3 | CCS(=O)(=O)N1CCN(C(=O)c2cccc3ccccc23)CC1 | 12.8%
4 | C=CCn1c(=O)/c(=C\c2ccccn2)s/c1=C(/C#N)C(=O)NCC1CCCO1 (stereo not shown) | -3.51%
5 | Brc1ccc2nc(N3CCCC3)sc2c1 | 13%
6 | CCc1ccc(NC(=O)CS(=O)CC(=O)NC(C)CCc2ccco2)cc1 (stereo not shown) | 9.65%
7 | CC(C)C(NC(=O)c1ccccc1NC(=O)c1ccco1)C(=O)O (stereo not shown) | -14.1%
8 | COc1ccc(CCC(=O)NCCOc2ccc(C)cc2)cc1 | 2.1%
9 | Cc1ccc(C(=O)N2N=C(c3ccc(NS(C)(=O)=O)cc3)CC2c2cccs2)cc1 (stereo not shown) | -23.1%
10 | CC1CCN(CCc2nc3cc(NS(=O)(=O)c4ccccc4)ccc3n2C)CC1 | -65.5%
11 | COc1cc(/C=C2\C(=N)N3N=C(S(C)(=O)=O)SC3=NC2=O)ccc1OS(=O)(=O)c1ccc(C)cc1 | 6.9%
12 | COc1cc(SC)ccc1C(=O)N1CCN(c2ccccc2)CC1 | -17.2%
13 | CCN1CCN(c2ccc(S(=O)(=O)N3CCCC3)cn2)CC1 | 16.2%
14 | Cc1cc(C)c(C#N)c(Nc2cccc(Br)c2)n1 | 12.5%
15 | O=C(O)C(=O)O.S=C(NCCc1ccccc1)N1CCN(Cc2ccccc2)CC1 | 0.0203%
16 | O=C1CSC(c2ccncc2)N1Cc1ccc(F)cc1 (stereo not shown) | 1.53%
17 | COc1ccc(NC2CCCN(C(=O)C3(C)CCCCC3)C2)cc1OC (stereo not shown) | 11.3%
18 | CC(=O)C1=C(O)C(=O)N(c2ccc(Br)cc2)C1c1cccc([N+](=O)[O-])c1 (stereo not shown) | 24.5%
19 | Cc1ccc2c(CC(=O)N3CCN(c4ccccc4)CC3)coc2c1 | -22%
20 | Cc1ccc(N2C(=O)CC(Cc3cccc(C)c3)C2=O)cc1 (stereo not shown) | 9.39%
21 | COc1ccc(OC)c(NC(=O)COC(=O)c2ccc(OC)c(S(=O)(=O)N3CCCC3)c2)c1 | 16.9%
22 | N#Cc1cn(CC(=O)N2CCCC2)c2ccccc12 | 8.6%
